Hit rate of the full screen: of about 410,000 compounds, about 310 (0.076%) were called active. Entries that show only a call come without a potency. Not shown: some 2% with an inconclusive outcome. Calls come from the whole dose curve; as a rule, active = well fitted curve in the direction sought with a large enough effect; inconclusive = small, poorly fitted or top-dose-only effect; inactive = flat fitted curve, though single readings scatter. The sample as a whole holds a higher share of actives than the screen did.
The compounds below were run against DNA dC->dU-editing enzyme APOBEC-3G (Homo sapiens) (UniProt Q9HC16) (assay: qHTS for Inhibitors of Vif-A3G Interactions: qHTS). Settings: HeLa A3G-eYFP + Vif (tagged APOBEC3G with the HIV-1 protein that degrades it), YFP fluorescence, overnight; series mostly up to 46.1 µM.
Chain of DNA dC->dU-editing enzyme APOBEC-3G (Homo sapiens) (Q9HC16 whole entry, looked up): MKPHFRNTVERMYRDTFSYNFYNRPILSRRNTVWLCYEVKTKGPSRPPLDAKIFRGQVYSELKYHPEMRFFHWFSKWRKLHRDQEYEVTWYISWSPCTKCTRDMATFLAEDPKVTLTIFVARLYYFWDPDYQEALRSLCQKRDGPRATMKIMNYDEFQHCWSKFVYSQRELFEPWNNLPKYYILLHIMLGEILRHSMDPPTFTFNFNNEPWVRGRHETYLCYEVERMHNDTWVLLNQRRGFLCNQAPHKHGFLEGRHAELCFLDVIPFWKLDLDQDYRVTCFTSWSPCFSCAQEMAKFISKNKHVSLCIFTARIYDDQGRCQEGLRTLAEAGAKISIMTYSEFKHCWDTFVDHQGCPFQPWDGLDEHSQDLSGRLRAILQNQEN
Excerpt: The recent discovery and characterization of host restriction factors, which provide a potent defense to invading retroviruses, has provided new targets for antiviral drug development. APOBEC3G (A3G) and APOBEC3F (A3F) are potent cytidine deaminases that block HIV-1 replication; HIV-1 expresses the Vif protein, which counteracts A3G and A3F by binding to them and inducing their proteasomal degradation. The Vif-A3G and Vif-A3F interactions provide two potential targets for development of small molecules which can interfere with the ability of Vif to degrade A3G or A3F. […] To identify inhibitors that can interfere with Vif mediated degradation of A3G and A3F, we have developed Hela cell lines that stably express A3G or A3F tagged with eYFP at the C-terminal end (A3G-eYFP or A3F-eYFP, respectively) and Vif. In the absence of an inhibitor, Vif induces degradation of A3G-eYFP and A3F-eYFP, and the cells are not fluorescent. In the presence of an inhibitor, it is expected that Vif will be unable to degrade A3G-eYFP and/or A3F-eYFP, resulting in an increase in yellow fluorescence. In this assays Vif A3G was screened against the Molecular Library Small Molecule Repository (MLSMR). NIH Chemical Genomics Center [NCGC] NIH Molecular Libraries Probe Centers Network [MLPCN] MLPCN Grant: MH093245 Assay Submitter (PI): Vinay Pathak, National Cancer Institute
5 uL of 700 cells/well of A3G-YFP cells are dispensed into black, clear bottom plates. The plates are incubated overnight at 37 deg C. 23 nL of compounds are added by pintool. The plates are incubated overnight at 37 deg C and then read on the TTP Acumen (Ex 488/ Em 500-530).
In the case of `CCC(=NCCc1ccccc1)c1c(O)n(C2CCCCC2)c(=O)[nH]c1=O`, the Potency is reported as “inactive”.
`CC/C(=N\NC(=O)c1ccccc1O)c1c(O)n(Cc2ccccc2)c(=O)[nH]c1=O` was tested, and the Potency was 10 µM (active).
In the case of `ClCCN(CCCl)c1ccc(C=Nc2ccc(/C=C/c3ccnc4ccccc34)cc2)cc1`, the Potency is reported as “inactive”.
With `O=c1[nH]c(=O)n(Cc2ccccc2)c(O)c1/C=N/Nc1c(F)c(F)c(F)c(F)c1F` the Potency was “inactive”.

Source: PubChem BioAssay AID602310 (National Center for Advancing Translational Sciences (NCATS), 2012)
Note: nearly all actives have a fitted effect of over 60% in size.
Potency is the fitted concentration of half-maximal effect.
